Assay outcomes from PubChem BioAssay.
Shown are actives, neighbours in structure and some others; about 3.7% of the full set was active somewhere.
BoNT-A LC inh2 = BoNT A light chain protease inhibition; inhibition, % at 10 µM; AID 588499; 360,000 tested, 0.17% active; multiplex microsphere protease substrate cleavage, flow cytometry; in the data active = inhibition above about 30%; inconclusive = no clear call, values can overlap the other calls
MazEF act = increases E. coli MazEF RNase cleavage of RNA; activation, % at 20 µM; FAM/BHQ RNA-DNA oligo cleavage fluorescence, 5 h; 350,000 tested, 0.32% active; in the data active = activation above about 50%
BoNT F protease = blocks Botulinum neurotoxin F light chain protease | Multiplex microsphere protease cleavage assay, flow cytometry | inhibition, % at 10 µM | 360,000 tested, 0.22% active | AID 588497; in the data active = inhibition above about 35%, passing the limit was not always enough; inconclusive = no clear call, values can overlap the other calls
Autofluor counter = counter-screen for toxin protease inhibitors: compound fluorescence | compound autofluorescence counterscreen, microsphere flow cytometry; stronger effect = higher value | fluorescence intensity (no concentration beside the values) | 360,000 tested, 3.1% active | AID 624483; in the data active = fluorescence intensity above about 16000; inconclusive = no clear call, values can overlap the other calls
Anthrax LF inh2 = anthrax lethal factor protease inhibition; AID 588501; 360,000 tested, 0.12% active; P15917; multiplex microsphere protease cleavage assay, LF; inhibition, % at 10 µM; in the data active = inhibition above about 30%; inconclusive = no clear call, values can overlap the other calls
Target sequence (P15917 whole entry, looked up): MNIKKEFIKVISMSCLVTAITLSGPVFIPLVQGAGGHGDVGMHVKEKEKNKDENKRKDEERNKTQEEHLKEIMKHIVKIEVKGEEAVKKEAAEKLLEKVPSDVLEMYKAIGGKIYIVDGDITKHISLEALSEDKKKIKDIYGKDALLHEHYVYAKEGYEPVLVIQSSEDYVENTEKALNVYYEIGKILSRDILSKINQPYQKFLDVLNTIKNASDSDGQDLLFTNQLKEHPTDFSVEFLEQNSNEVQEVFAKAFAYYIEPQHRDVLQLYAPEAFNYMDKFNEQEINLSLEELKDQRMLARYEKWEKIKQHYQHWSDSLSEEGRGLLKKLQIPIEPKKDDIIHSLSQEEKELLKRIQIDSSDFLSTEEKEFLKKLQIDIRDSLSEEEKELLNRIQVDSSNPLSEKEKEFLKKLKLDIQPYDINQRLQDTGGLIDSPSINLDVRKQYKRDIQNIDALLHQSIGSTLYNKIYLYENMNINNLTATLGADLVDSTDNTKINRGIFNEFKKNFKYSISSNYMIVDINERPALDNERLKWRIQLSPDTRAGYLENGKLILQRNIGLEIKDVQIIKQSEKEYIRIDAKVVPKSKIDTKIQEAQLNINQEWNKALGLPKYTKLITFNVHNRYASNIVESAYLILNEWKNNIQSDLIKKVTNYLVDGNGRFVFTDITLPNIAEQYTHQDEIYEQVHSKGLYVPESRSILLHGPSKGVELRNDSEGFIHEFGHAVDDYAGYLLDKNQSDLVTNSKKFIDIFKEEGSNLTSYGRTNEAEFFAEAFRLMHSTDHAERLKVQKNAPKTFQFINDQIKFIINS
BoNT-A LC CP1 = blocks botulinum neurotoxin A light chain protease; AID 602139; shares compounds with BoNT F protease; multiplex microsphere protease assay, flow cytometry; inhibition, % at 10 µM; 720 tested, 3% active; in the data active = inhibition above about 32%
BoNTF LC inh 1 = BoNT/F light chain protease inhibition; 720 tested, under 10 active; inhibition, % at 10 µM; AID 602140; multiplex microsphere protease cleavage assay, flow cytometry; shares compounds with BoNT F protease; call rule not given here
Anthrax LF CP1 = inhibitors of Bacillus anthracis lethal factor protease | multiplex microsphere protease cleavage assay, LF | 720 tested, under 10 active | AID 602142 | inhibition, % at 10 µM | shares compounds with BoNT F protease; call rule not given here
BoNT-A LC CP2 = inhibitors of botulinum neurotoxin A light chain protease | shares compounds with BoNT-A LC inh2 | multiplex microsphere protease cleavage assay, flow cytometry | inhibition, % at 10 µM | 150 tested, 10% active | AID 602325; in the data active = inhibition above about 24%
LF protease CP2 = inhibitors of Bacillus anthracis lethal factor protease; AID 602327; inhibition, % at 10 µM; multiplex microsphere protease cleavage assay; shares compounds with BoNT-A LC inh2; 150 tested, 7% active
BoNT-F LC CP2 = BoNT/F light chain protease inhibition; shares compounds with BoNT-A LC inh2; multiplex microsphere protease cleavage assay, flow cytometry; inhibition, % at 10 µM; 150 tested, 7% active
Large screens that a line does not name were inactive (follow-up assays come after a bar, where shown). Rule as the data show it, unless noted: active = inhibition above about 25%; inactive = the rest.

COCc1cc(C)nc(SCC(=O)Nc2ccc3c(c2)n(C)c(=O)n3C)c1C#N	none
O=C(O)CN1CCN(CC(=O)O)CCN(CC(=O)O)CCN(CC(=O)O)CC1	BoNT F protease 63 | BoNT-A LC CP2 inactive | LF protease CP2 inactive | BoNT-F LC CP2 48
CC(NC(=O)CNC(=O)C1CCCCC1)c1ccc(S(N)(=O)=O)cc1 (stereo not given)	none
C=CCc1cccc(CNn2cnnc2)c1O	BoNT F protease 43 | BoNT-A LC CP1 inactive | BoNTF LC inh 1 inactive | Anthrax LF CP1 inactive
COC(=O)c1sccc1NC(=O)c1ccco1	BoNT F protease 36 | BoNT-A LC CP1 inactive | BoNTF LC inh 1 inactive | Anthrax LF CP1 inactive
COc1ccc2c(n1)Sc1nc3ccccc3nc1N2	BoNT-A LC inh2 30 | BoNT-A LC CP1 inactive | BoNTF LC inh 1 inactive | Anthrax LF CP1 inactive
COc1ccc(S(=O)(=O)N2CCCCCC2)cc1N(C)S(=O)(=O)c1ccc(Cl)cc1	BoNT F protease 37 | BoNT-A LC CP1 inactive | BoNTF LC inh 1 inactive | Anthrax LF CP1 inactive
Cc1cc(/C=C2/C(=O)N(C)C(=S)N2C)c(C)n1C1CC1	none
CCCCC(c1nc2ccccc2[nH]1)n1c(=O)c(-c2ccccc2)nc2cc(C)c(C)cc21 (stereo not given)	BoNT-A LC inh2 30, Anthrax LF inh2 34 (no result: MazEF act) | BoNT-A LC CP2 inactive | LF protease CP2 inactive | BoNT-F LC CP2 inactive
Cc1cc2cc(CNC(=O)C3CCCC3)ccc2n1C	BoNT-A LC inh2 45 | BoNT-A LC CP2 inactive | LF protease CP2 inactive | BoNT-F LC CP2 inactive
COc1ccccc1Cc1c(-c2ccc(F)cc2)nc2cc(C)c(Br)c(C)n12	none (no result: MazEF act) | BoNT-A LC CP2 25 | LF protease CP2 inactive | BoNT-F LC CP2 inactive
Cc1ccc(N(C)S(=O)(=O)c2cccc(C(=O)NNC(=O)c3ccncc3)c2)cc1	none
COc1ccc(C(C)NC(=O)Cc2cccs2)cc1 (stereo not given)	none
CC1(C)CC(=O)C(C(=O)C2CCN(S(=O)(=O)c3ccccc3)CC2)C(=O)C1	none
Cc1cccc(C(=O)OCC(=O)c2c(C)[nH]c3ccccc23)c1O	none | BoNT-A LC CP2 inactive | LF protease CP2 inactive | BoNT-F LC CP2 inactive
CCOC(=O)c1sc2nc(-c3ccco3)c3c(c2c1N)CC(C)(C)OC3	BoNT-A LC inh2 33 | BoNT-A LC CP1 inactive | BoNTF LC inh 1 inactive | Anthrax LF CP1 inactive
C=CCn1c(COc2ccccc2F)nnc1SCC(=O)NC(=O)NCc1ccco1	none
COc1ccc(-c2cc3c(c4c2ccn4C)C2CCC3C2)cc1OC (stereo not given)	none (no result: MazEF act) | BoNT-A LC CP2 inactive | LF protease CP2 inactive | BoNT-F LC CP2 inactive
CC(=O)Nc1ccc(NC(=O)c2sc(-c3ccccc3)nc2C)cc1	BoNT F protease 43 | BoNT-A LC CP1 inactive | BoNTF LC inh 1 inactive | Anthrax LF CP1 inactive
COc1ccccc1Cc1c(-c2ccccc2)nc2cc(C)c(Br)c(C)n12	none (no result: MazEF act) | BoNT-A LC CP2 inactive | LF protease CP2 inactive | BoNT-F LC CP2 inactive
NS(=O)(=O)c1ccc(CCNC2CC(=O)N(CCc3ccccc3)C2=O)cc1 (stereo not given)	BoNT F protease 158, Anthrax LF inh2 52 | BoNT-A LC CP1 inactive | BoNTF LC inh 1 inactive | Anthrax LF CP1 inactive
COc1ccc2ccccc2c1/C=N/NC(=O)c1cccc(Br)c1	none
COCCNC(=O)c1ccccc1-c1ccccc1C(=O)O	none
CC(C)OC(=O)C(C)Nc1ccc(F)c(Cl)c1 (stereo not given)	BoNT F protease 40 | BoNT-A LC CP1 inactive | BoNTF LC inh 1 inactive | Anthrax LF CP1 inactive
S=C(NCc1ccccc1)Nc1ccncc1	none
O=C(CCNS(=O)(=O)c1ccc(Cl)cc1)Nc1ccncc1	none
COc1ccccc1Cc1c(-c2ccc(C)cc2)nc2cc(C)c(Br)c(C)n12	none (no result: MazEF act) | BoNT-A LC CP2 inactive | LF protease CP2 inactive | BoNT-F LC CP2 inactive
Nc1ccc(CNc2ncn[nH]2)cc1	none
CC(NC(=O)c1cc2ccccc2oc1=O)c1ccccc1 (stereo not given)	none
CC1=NN(c2ccc(Cl)cc2)C(=O)/C1=C\c1cccn1-c1ccc(S(N)(=O)=O)cc1	none
O=C(NC1CCCCCC1)C1CCCN(c2ncccn2)C1 (stereo not given)	BoNT-A LC inh2 79 | BoNT-A LC CP1 inactive | BoNTF LC inh 1 inactive | Anthrax LF CP1 inactive
Cc1cc2nc(-c3cccc(Br)c3)c(Cc3cccc(Cl)c3)n2c(C)c1Br	none (no result: MazEF act) | BoNT-A LC CP2 inactive | LF protease CP2 inactive | BoNT-F LC CP2 45
CC(C)NC(=O)c1noc2cc([N+](=O)[O-])ccc12	none
CS(=O)(=O)N(CC(=O)NCC1CCCO1)Cc1ccc(Cl)cc1 (stereo not given)	none
CCOc1ccc(N2C(=O)CCC2=O)cc1	none
Cc1cc2cc(CNC(=O)c3ccc(Br)o3)ccc2n1C	BoNT-A LC inh2 62 | BoNT-A LC CP2 inactive | LF protease CP2 inactive | BoNT-F LC CP2 inactive
CCOc1ccccc1OCC(=O)OCC(=O)c1c(C)[nH]c2ccccc12	none | BoNT-A LC CP2 inactive | LF protease CP2 inactive | BoNT-F LC CP2 inactive
COc1cc(N(C)C)ccc1C=c1c2ccccc2n2c1cc(-c1ccccc1)[n+]2C	BoNT-A LC inh2 56 | BoNT-A LC CP2 30 | LF protease CP2 inactive | BoNT-F LC CP2 inactive
Cc1ccc(S(=O)(=O)NCc2ccc3[nH]c(C)cc3c2)cc1	none | BoNT-A LC CP2 inactive | LF protease CP2 inactive | BoNT-F LC CP2 inactive
CCN(CC)S(=O)(=O)c1ccc(NC(=O)c2ccc(N(C)S(C)(=O)=O)cc2)cc1	none
COc1ccc(/C=C/c2cc(C(F)(F)F)on2)cc1	BoNT F protease 40 | BoNT-A LC CP1 inactive | BoNTF LC inh 1 inactive | Anthrax LF CP1 inactive
O=C(CN1CCCC1)Nc1cccc(Cl)c1Cl	BoNT F protease inconclusive
O=C(c1ccccc1)c1sc(N2CCCCCC2)nc1-c1ccccc1	BoNT-A LC inh2 54, Anthrax LF inh2 34 | BoNT-A LC CP1 inactive | BoNTF LC inh 1 inactive | Anthrax LF CP1 inactive
Nc1nnnn1/N=C/c1cc(Br)ccc1O	BoNT F protease inconclusive
N#Cc1ccccc1S(=O)(=O)N1CCN(CC(=O)NC(=O)NC2CCCCC2)CC1	none
Cc1ccc(NC(=O)NC(=O)COC(=O)c2ccc(O)cc2O)c(C)c1	none
CCCCNCCOCCOc1ccc(C)cc1[N+](=O)[O-]	BoNT F protease 46, Autofluor counter inconclusive, Anthrax LF inh2 inconclusive | BoNT-A LC CP1 inactive | BoNTF LC inh 1 inactive | Anthrax LF CP1 inactive
